# Source: PubChem BioAssay (EPA / NIEHS)
# Records with an inconclusive call do not appear. Calls of active or inactive are those of the source. The calls were made as follows, unless noted: active = hit-call score of the fitted dose curve at least 0.9, where 1 is the maximum; inactive = score below 0.9.
# What was measured:
# [1] = biological target: human Vitamin D Receptor (VDR), VDR (gene 7421) (UniProt P11473); test: ATG_VDR_TRANS: Attagene TRANS-FACTORIAL HepG2 Assay for human Vitamin D Receptor (VDR) (AID 2283022; active = hit-call score of the fitted dose curve at least 0.9, where 1 is the maximum)
# Procedure, shortened: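 Fluorescence of labelled reporter cDNA fragments, resolved by capillary electrophoresis, gives mRNA induction after 24 h treatment of HepG2 cells carrying transfected Gal4-fusion reporter units. Activity is fitted in the positive direction with DMSO as baseline.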
# [2] = BSK_3C_SRB: Viability Assessment in the BioMAP Diversity Plus: 3C Assay (AID 2283023); details: primary human endothelial cells (HUVEC);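 also: cells read 24 h after compound dosing; fitted both ways against DMSO so a hit may be signal rise or drop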
# Procedure, shortened: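 Cells were dosed with chemical, cultured 24 h, fixed with 10% TCA, stained with 0.1% SRB and read at 560 nm. Human umbilical vein endothelium was used; DMSO served as negative control and baseline.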
# [3] = read-out: Matrix Metallopeptidase 1 (MMP1), MMP1 (gene 4312); test: BSK_BE3C_MMP1: BioMAP Diversity Plus: BE3C Assay for Matrix Metallopeptidase 1 (MMP1) Biomarker Activity (AID 2283024); details: primary human bronchial epithelial cells; actives raise or lower the signal
# Procedure, shortened: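 Human primary bronchial epithelial cells (BE3C system) dosed for 24 h; MMP-1 quantified by ELISA. Bidirectional fit against DMSO; cytotoxicity tracked in parallel cultures by SRB total-protein staining.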
# [4] = BSK_3C_Vis: BioMAP Diversity Plus: 3C Assay for Morphology Visualization (AID 2283025); details: primary human endothelial cells (HUVEC);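 also: fitted both ways so gain or loss versus DMSO counts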;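 as to AC50: light microscopy image of cell morphology used as background control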
# Procedure, shortened: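 Human umbilical vein endothelial cell morphology was inspected by light microscopy 24 h after chemical dosing; scored bidirectionally relative to DMSO.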
# [5] = read-out: Pselectin, SELP (gene 6403); test: BSK_4H_Pselectin: BioMAP Diversity Plus: 4H Assay for Pselectin Biomarker Activity (AID 2283026); details: primary human endothelial cells (HUVEC); actives raise or lower the signal
# Procedure, shortened: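 Primary human umbilical vein endothelial cells were treated 24 h, and cell-surface P-selectin was then quantified by ELISA. Bidirectional fit versus DMSO; cytotoxicity checked in parallel cultures by SRB total-protein staining.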
# [6] = BSK_4H_SRB: Viability Assessment in the BioMAP Diversity Plus: 4H Assay (AID 2283027); details: primary human endothelial cells (HUVEC);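 also: cells exposed to compound for 24 h before staining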;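 as to AC50: curves fitted both ways versus DMSO so AC50 may be loss or gain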
# Procedure, shortened: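 Absorbance at 560 nm of SRB-stained total protein served as the viability read-out in confluent primary human umbilical vein endothelium 24 h after chemical treatment. Curves were fitted bidirectionally against DMSO as negative control.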
# [7] = read-out: Thrombomodulin, THBD (gene 7056); test: BSK_3C_Thrombomodulin: BioMAP Diversity Plus: 3C Assay for Thrombomodulin Biomarker Activity (AID 2283029); details: primary human endothelial cells (HUVEC); actives raise or lower the signal
# Procedure, shortened: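 Human umbilical vein endothelial cells were exposed to chemicals for 24 h; cell-surface thrombomodulin quantified by ELISA, with bidirectional fitting against DMSO baseline.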
# [8] = read-out: Urokinase-type plasminogen activator receptor (uPAR), PLAUR (gene 5329); test: BSK_4H_uPAR: BioMAP Diversity Plus: 4H Assay for Urokinase-type plasminogen activator receptor (uPAR) Biomarker Activity (AID 2283030); details: primary human endothelial cells (HUVEC); actives raise or lower the signal
# Procedure, shortened: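 Chemicals are dosed onto human vascular endothelial primary cells (umbilical vein). After 24 h, uPAR is read by ELISA. Gain or loss of signal is fitted relative to DMSO.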
# [9] = read-out: Vascular endothelial growth factor receptor 2 (Homo sapiens) (UniProt P35968); test: BSK_4H_VEGFRII: BioMAP Diversity Plus: 4H Assay for Vascular endothelial growth factor receptor 2 (VEGFR2) Biomarker Activity (AID 2283031); details: primary human endothelial cells (HUVEC); actives raise or lower the signal;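 as to AC50: cell-surface VEGFR2 protein level quantified by ELISA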
# Procedure, shortened: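 VEGFRII levels on human vascular endothelial primary cells were determined by ELISA at 24 hours post-dosing, with gain- or loss-of-signal fitted against DMSO controls.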
# [10] = BSK_BE3C_SRB: Viability Assessment in the BioMAP Diversity Plus: BE3C Assay (AID 2283028); details: primary human bronchial epithelial cells;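 as to AC50: fitted both ways so AC50 may mark signal gain or loss versus DMSO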
# Procedure, shortened: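 Overt cytotoxicity was assessed as total protein in confluent human primary bronchial epithelial cultures 24 h after chemical addition, using 0.1% sulforhodamine B staining read at 560 nm.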
# human Vitamin D Receptor (VDR), VDR (gene 7421), sequence (P11473 whole entry, looked up, the tested form may be a part): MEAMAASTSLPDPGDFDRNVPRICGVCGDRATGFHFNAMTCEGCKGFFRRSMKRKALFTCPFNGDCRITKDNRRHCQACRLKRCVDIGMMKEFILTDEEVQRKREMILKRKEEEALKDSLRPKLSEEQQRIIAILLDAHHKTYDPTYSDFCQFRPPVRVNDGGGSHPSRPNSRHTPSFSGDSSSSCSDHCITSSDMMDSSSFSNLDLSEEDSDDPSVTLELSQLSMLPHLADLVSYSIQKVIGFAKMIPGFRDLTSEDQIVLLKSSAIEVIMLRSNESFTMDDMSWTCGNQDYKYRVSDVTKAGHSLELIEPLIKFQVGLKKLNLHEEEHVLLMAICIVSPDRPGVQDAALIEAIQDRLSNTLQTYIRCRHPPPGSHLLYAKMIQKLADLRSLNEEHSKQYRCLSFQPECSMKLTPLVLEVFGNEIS
compound,measurement,setting,value
CCCCCCCCCCCCN(C)C,outcome,[1],inactive
same,AC50,[2],20 µM (active)
same,outcome,[3],inactive
same,outcome,[4],inactive
same,outcome,[5],inactive
same,outcome,[6],inactive
same,outcome,[7],inactive
same,outcome,[8],inactive
same,outcome,[9],inactive
CCOP(=S)(OCC)SCS(=O)(=O)C(C)(C)C,outcome,[1],inactive
same,outcome,[2],inactive
same,outcome,[3],inactive
same,outcome,[4],inactive
same,outcome,[5],inactive
same,outcome,[6],inactive
same,outcome,[10],inactive
same,outcome,[7],inactive
same,outcome,[8],inactive
same,outcome,[9],inactive
N#Cc1cccnc1,outcome,[1],inactive
same,outcome,[2],inactive
same,outcome,[3],inactive
same,outcome,[4],inactive
same,outcome,[5],inactive
same,outcome,[6],inactive
same,outcome,[10],inactive
same,outcome,[7],inactive
same,outcome,[8],inactive
same,outcome,[9],inactive
Cc1cc(C)cc(C)c1,outcome,[2],inactive
same,outcome,[3],inactive
same,outcome,[4],inactive
same,outcome,[5],inactive
same,outcome,[6],inactive
same,outcome,[7],inactive
same,outcome,[8],inactive
same,outcome,[9],inactive
OC(Cc1ccccc1Cl)(Cn1cncn1)C1(Cl)CC1 (configuration not stated),outcome,[1],inactive
same,outcome,[2],inactive
same,outcome,[3],inactive
same,outcome,[4],inactive
same,outcome,[5],inactive
same,outcome,[6],inactive
same,outcome,[7],inactive
same,outcome,[8],inactive
same,outcome,[9],inactive
CCCCCCCCCCCCc1cccc(S(=O)(=O)O)c1,outcome,[2],inactive
same,AC50,[3],28.8 µM (active)
same,outcome,[4],inactive
same,outcome,[5],inactive
same,outcome,[6],inactive
same,AC50,[10],26.9 µM (active)
same,outcome,[7],inactive
same,outcome,[8],inactive
same,outcome,[9],inactive
CCN(CC)C(=O)C(Cl)=C(C)OP(=O)(OC)OC,outcome,[2],inactive
same,outcome,[3],inactive
same,outcome,[4],inactive
same,outcome,[5],inactive
same,outcome,[6],inactive
same,outcome,[10],inactive
same,outcome,[7],inactive
same,outcome,[8],inactive
same,outcome,[9],inactive
CC(C)(COCC1CO1)COCC1CO1 (configuration not stated),outcome,[1],inactive
same,outcome,[2],inactive
same,outcome,[3],inactive
same,outcome,[4],inactive
same,outcome,[5],inactive
same,outcome,[6],inactive
same,outcome,[7],inactive
same,outcome,[8],inactive
same,outcome,[9],inactive
O=S(=O)(c1ccc(Cl)cc1)c1cc(Cl)c(Cl)cc1Cl,outcome,[1],inactive
same,AC50,[2],5.42 µM (active)
same,outcome,[3],inactive
same,AC50,[4],13.6 µM (active)
same,outcome,[5],inactive
same,outcome,[6],inactive
same,outcome,[7],inactive
same,outcome,[8],inactive
same,outcome,[9],inactive
CCOC(=O)CCN(SN(C)C(=O)Oc1cccc2c1OC(C)(C)C2)C(C)C,outcome,[2],inactive
same,outcome,[3],inactive
same,AC50,[4],20 µM (active)
same,AC50,[5],23.2 µM (active)
same,outcome,[6],inactive
same,outcome,[7],inactive
same,outcome,[8],inactive
same,outcome,[9],inactive
CC(C)O.CC(C)O.OCCN(CCO)CCO.OCCN(CCO)CCO.[Ti],outcome,[2],inactive
same,outcome,[3],inactive
same,outcome,[4],inactive
same,outcome,[5],inactive
same,outcome,[6],inactive
same,outcome,[7],inactive
same,outcome,[8],inactive
same,outcome,[9],inactive
OCCN(CCO)CCO,outcome,[2],inactive
same,outcome,[3],inactive
same,outcome,[4],inactive
same,outcome,[5],inactive
same,outcome,[6],inactive
same,outcome,[7],inactive
same,outcome,[8],inactive
same,outcome,[9],inactive
C[C@]12CC[C@@H](O)C[C@@H]1CC[C@@H]1[C@@H]2CC[C@]2(C)C(=O)CC[C@@H]12,outcome,[1],inactive
same,outcome,[2],inactive
same,outcome,[3],inactive
same,outcome,[4],inactive
same,outcome,[5],inactive
same,outcome,[6],inactive
same,outcome,[7],inactive
same,outcome,[8],inactive
same,outcome,[9],inactive
Cc1ccc2nc3sc(=O)sc3nc2c1,AC50,[2],6.71 µM (active)
same,outcome,[3],inactive
same,AC50,[4],9.8 µM (active)
same,AC50,[5],3.77 µM (active)
same,AC50,[6],6.96 µM (active)
same,outcome,[10],inactive
same,outcome,[7],inactive
same,AC50,[8],6.39 µM (active)
same,AC50,[9],9.18 µM (active)
Clc1cccc(Cl)c1Cl,outcome,[1],inactive
same,outcome,[2],inactive
same,outcome,[3],inactive
same,outcome,[4],inactive
same,outcome,[5],inactive
same,outcome,[6],inactive
same,outcome,[7],inactive
same,outcome,[8],inactive
same,outcome,[9],inactive
Cc1cc(Cl)ccc1N,outcome,[2],inactive
same,outcome,[3],inactive
same,outcome,[4],inactive
same,outcome,[5],inactive
same,outcome,[6],inactive
same,outcome,[10],inactive
same,outcome,[7],inactive
same,outcome,[8],inactive
same,outcome,[9],inactive
Oc1cccc(-c2ccccc2)c1,AC50,[2],20 µM (active)
same,outcome,[3],inactive
same,AC50,[4],38.9 µM (active)
same,outcome,[5],inactive
same,AC50,[6],20 µM (active)
same,outcome,[10],inactive
same,outcome,[7],inactive
same,outcome,[8],inactive
same,outcome,[9],inactive
Oc1c(Cl)cc(Cl)cc1Cl,outcome,[2],inactive
same,outcome,[3],inactive
same,outcome,[4],inactive
same,outcome,[5],inactive
same,outcome,[6],inactive
same,outcome,[10],inactive
same,outcome,[7],inactive
same,outcome,[8],inactive
same,outcome,[9],inactive
CCCCOC(=O)COC(=O)c1ccccc1C(=O)OCCCC,outcome,[2],inactive
same,outcome,[3],inactive
same,outcome,[5],inactive
same,outcome,[6],inactive
same,outcome,[7],inactive
same,outcome,[8],inactive
same,outcome,[9],inactive
O=[N+]([O-])c1cccc2ccccc12,outcome,[2],inactive
same,outcome,[3],inactive
same,outcome,[4],inactive
same,outcome,[5],inactive
same,outcome,[6],inactive
same,outcome,[7],inactive
same,outcome,[8],inactive
same,outcome,[9],inactive
Oc1ccc(Cc2ccc(O)cc2)cc1,outcome,[2],inactive
same,outcome,[3],inactive
same,outcome,[4],inactive
same,outcome,[5],inactive
same,outcome,[6],inactive
same,outcome,[10],inactive
same,outcome,[7],inactive
same,outcome,[8],inactive
same,outcome,[9],inactive
CCOP(=S)(OCC)OP(=S)(OCC)OCC,AC50,[2],26.6 µM (active)
same,outcome,[3],inactive
same,AC50,[4],37.5 µM (active)
same,AC50,[5],31.2 µM (active)
same,AC50,[6],20 µM (active)
same,outcome,[7],inactive
same,AC50,[8],32.3 µM (active)
same,outcome,[9],inactive
CCC(C)(C#N)N=NC(C)(C#N)CC (configuration not stated),outcome,[2],inactive
same,outcome,[3],inactive
same,outcome,[4],inactive
same,outcome,[5],inactive
same,outcome,[6],inactive
same,outcome,[10],inactive
same,outcome,[7],inactive
same,outcome,[8],inactive
same,outcome,[9],inactive
Oc1cc(Cl)c(Cl)cc1Cl,AC50,[2],28.7 µM (active)
same,outcome,[3],inactive
same,AC50,[4],39 µM (active)
same,AC50,[5],25.6 µM (active)
same,AC50,[6],25.5 µM (active)
same,outcome,[7],inactive
same,AC50,[8],27.4 µM (active)
same,AC50,[9],31 µM (active)
COc1ccccc1N,outcome,[2],inactive
same,outcome,[3],inactive
same,outcome,[4],inactive
same,outcome,[5],inactive
same,outcome,[6],inactive
same,outcome,[7],inactive
same,outcome,[8],inactive
same,outcome,[9],inactive
